{"source": "PubChem BioAssay AID1210", "about": "(NMMLSC, 2008)", "target": "Estrogen receptor beta (Homo sapiens) (UniProt Q92731)", "sequence (Q92731 whole entry, looked up)": "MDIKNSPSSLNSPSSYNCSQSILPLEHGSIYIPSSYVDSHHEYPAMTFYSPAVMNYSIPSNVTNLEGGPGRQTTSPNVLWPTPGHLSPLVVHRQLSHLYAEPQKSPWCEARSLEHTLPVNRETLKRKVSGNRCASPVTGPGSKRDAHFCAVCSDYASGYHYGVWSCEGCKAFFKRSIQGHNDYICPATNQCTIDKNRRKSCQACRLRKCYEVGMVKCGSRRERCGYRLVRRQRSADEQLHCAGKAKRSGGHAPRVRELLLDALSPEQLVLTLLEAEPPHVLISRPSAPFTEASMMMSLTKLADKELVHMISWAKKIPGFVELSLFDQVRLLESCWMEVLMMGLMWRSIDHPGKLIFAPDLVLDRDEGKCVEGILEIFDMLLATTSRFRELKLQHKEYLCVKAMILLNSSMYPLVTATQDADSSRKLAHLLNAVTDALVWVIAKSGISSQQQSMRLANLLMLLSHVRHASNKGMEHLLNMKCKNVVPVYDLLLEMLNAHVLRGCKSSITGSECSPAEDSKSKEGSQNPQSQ", "experiment": "ERbeta ligand binders by competition, primary screen, cell-based, Cos7 ERbeta-GFP, flow cytometry (AID 1210);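 further: 0% = DMSO vehicle wells and 100% = complete loss of labeled estradiol signal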", "conditions": "fluorescent estrogen binding, stronger effect = higher value", "key": {"[1]": {"conditions": "ligand binding inhibition, at 0.1 µM"}}, "note": "Calls of active or inactive are those of the source.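 How the source made its calls: active means blocks over 70% of labeled estradiol binding at 10 µM, or over a set limit at 100 nM; inactive means the rest.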", "data": [{"compound": "Cc1ccc(C)n1-c1sccc1C(=O)O", "values": [{"measurement": "inhibition", "setting": "at 10 µM", "result": "18% (inactive)"}, {"measurement": "inhibition", "setting": "[1]", "result": 26, "unit": "%"}]}, {"compound": "CCC1(C)NC(=O)N(CC(=O)Nc2sc3c(c2C(N)=O)CCC3)C1=O", "note": "(stereo not drawn)", "values": [{"measurement": "inhibition", "setting": "at 10 µM", "result": "58% (inactive)"}, {"measurement": "inhibition", "setting": "[1]", "result": 39, "unit": "%"}]}, {"compound": "CCOc1cccc2cc(-c3nnc(NCc4ccco4)s3)c(=O)oc12", "values": [{"measurement": "inhibition", "setting": "at 10 µM", "result": "26% (inactive)"}, {"measurement": "inhibition", "setting": "[1]", "result": 28, "unit": "%"}]}, {"compound": "COC(=O)C1=C(O)/C(=C\\c2ccc(CNC(=O)C(=O)Nc3ccc(C)c(C)c3)o2)N=C1C", "values": [{"measurement": "inhibition", "setting": "at 10 µM", "result": "42% (inactive)"}, {"measurement": "inhibition", "setting": "[1]", "result": 20, "unit": "%"}]}, {"compound": "CC12CCC(=O)N1C(C(=O)OCC(=O)Nc1sccc1C#N)CS2", "note": "(stereo not drawn)", "values": [{"measurement": "inhibition", "setting": "at 10 µM", "result": "37% (inactive)"}, {"measurement": "inhibition", "setting": "[1]", "result": 47, "unit": "%"}]}, {"compound": "CC(C)CC(=O)Nc1ccc(C(=O)COc2ccc(-c3nnco3)cc2)cc1", "values": [{"measurement": "inhibition", "setting": "at 10 µM", "result": "44% (inactive)"}, {"measurement": "inhibition", "setting": "[1]", "result": 49, "unit": "%"}]}, {"compound": "CN1CCC(=NNC(=O)c2cn(-c3ccccc3)nc2-c2ccccc2)CC1", "values": [{"measurement": "inhibition", "setting": "at 10 µM", "result": "32% (inactive)"}, {"measurement": "inhibition", "setting": "[1]", "result": 6, "unit": "%"}]}, {"compound": "Cc1ccc(C(=O)Nc2nc(-c3cccnc3)cs2)o1", "values": [{"measurement": "inhibition", "setting": "at 10 µM", "result": "15% (inactive)"}, {"measurement": "inhibition", "setting": "[1]", "result": 43, "unit": "%"}]}, {"compound": "Cc1ccc2[nH]c(=O)c(-c3nc4ccccn4c3NCc3ccco3)cc2c1", "values": [{"measurement": "inhibition", "setting": "at 10 µM", "result": "56% (inactive)"}, {"measurement": "inhibition", "setting": "[1]", "result": 44, "unit": "%"}]}, {"compound": "COc1cccc(NS(=O)(=O)c2ccc3c(c2)C2C=CCC2C(c2ccc(C(=O)O)cc2)N3)c1", "note": "(stereo not drawn)", "values": [{"measurement": "inhibition", "setting": "at 10 µM", "result": "0% (inactive)"}, {"measurement": "inhibition", "setting": "[1]", "result": 9, "unit": "%"}]}, {"compound": "CSC1=N/C(=C\\c2ccc(Br)o2)C(=O)S1", "values": [{"measurement": "inhibition", "setting": "at 10 µM", "result": "26% (inactive)"}, {"measurement": "inhibition", "setting": "[1]", "result": 43, "unit": "%"}]}, {"compound": "CN1C(=O)CSc2ccc(NC(=O)N3CCC(N4CCCCC4)CC3)cc21", "values": [{"measurement": "inhibition", "setting": "at 10 µM", "result": "30% (inactive)"}, {"measurement": "inhibition", "setting": "[1]", "result": 19, "unit": "%"}]}, {"compound": "Nc1ccc(-c2nc3c(Cl)c(N)ccc3[nH]2)cc1", "values": [{"measurement": "inhibition", "setting": "at 10 µM", "result": "66% (inactive)"}, {"measurement": "inhibition", "setting": "[1]", "result": 32, "unit": "%"}]}, {"compound": "CC(=O)N1c2ccc3ccccc3c2C2C=CCC2C1c1ccc(Br)cc1", "note": "(stereo not drawn)", "values": [{"measurement": "inhibition", "setting": "at 10 µM", "result": "8% (inactive)"}, {"measurement": "inhibition", "setting": "[1]", "result": 3, "unit": "%"}]}]}
